In PubChem BioAssay AID623911 (Vanderbilt High Throughput Screening Facility, 2012):
Among all 2,100 compounds or so, about 770 (37%) were called active. Some of the results follow. Values without a mark were called inactive.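 The calls were made as follows: active = by-eye trace score of 1 for enhancers or -1 for inhibitors, so actives lie on both sides (some results past the limit were not filed as active); inactive = score 0, or 3 fluorescent, or 4 baseline rise.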

The compounds below were run against G protein-activated inward rectifier potassium channel 2 (Homo sapiens) + G protein-activated inward rectifier potassium channel 1 (Homo sapiens) (UniProt P48051+P48549) (assay: GIRK1/2 thallium flux modulators, retest, confirmation, cell-based, HEK293 rmGlu8/hGIRK1/2, FluoZin-2 (AID 623911)). Settings: HEK293 rmGlu8/hGIRK1/2, thallium flux FluoZin-2; actives lie on both sides; glutamate co-added at its EC20 level.
Sequence of G protein-activated inward rectifier potassium channel 2 (Homo sapiens) + G protein-activated inward rectifier potassium channel 1 (Homo sapiens) (P48051 whole entry, looked up): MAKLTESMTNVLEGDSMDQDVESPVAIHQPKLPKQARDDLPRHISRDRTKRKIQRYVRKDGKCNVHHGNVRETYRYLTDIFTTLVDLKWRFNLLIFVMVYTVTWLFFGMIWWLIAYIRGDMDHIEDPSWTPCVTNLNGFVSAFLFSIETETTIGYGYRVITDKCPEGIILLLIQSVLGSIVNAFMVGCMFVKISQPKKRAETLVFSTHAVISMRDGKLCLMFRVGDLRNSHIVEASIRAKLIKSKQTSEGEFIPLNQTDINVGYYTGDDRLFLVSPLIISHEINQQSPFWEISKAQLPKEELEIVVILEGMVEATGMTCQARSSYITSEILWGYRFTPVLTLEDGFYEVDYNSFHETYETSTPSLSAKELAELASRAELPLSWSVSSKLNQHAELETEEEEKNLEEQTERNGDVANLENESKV
Sequence of G protein-activated inward rectifier potassium channel 2 (Homo sapiens) + G protein-activated inward rectifier potassium channel 1 (Homo sapiens) (P48549 whole entry, looked up): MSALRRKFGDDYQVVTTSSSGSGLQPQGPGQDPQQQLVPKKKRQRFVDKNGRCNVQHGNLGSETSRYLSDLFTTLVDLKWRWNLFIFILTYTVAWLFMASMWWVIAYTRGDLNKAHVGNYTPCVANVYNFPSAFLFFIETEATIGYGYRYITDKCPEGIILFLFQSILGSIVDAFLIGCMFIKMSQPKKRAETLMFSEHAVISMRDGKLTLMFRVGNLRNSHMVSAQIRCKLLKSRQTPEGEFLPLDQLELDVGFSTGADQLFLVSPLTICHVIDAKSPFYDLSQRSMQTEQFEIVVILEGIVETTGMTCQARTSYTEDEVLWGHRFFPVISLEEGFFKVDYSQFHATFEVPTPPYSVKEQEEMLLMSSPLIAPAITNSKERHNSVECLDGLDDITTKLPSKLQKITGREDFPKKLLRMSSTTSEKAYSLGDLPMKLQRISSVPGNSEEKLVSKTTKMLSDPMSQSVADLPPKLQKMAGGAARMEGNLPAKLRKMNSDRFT
In the case of `C/C(CC(=O)NC(C)C)=N\NC(=O)COc1cc(C)c(Br)cc1Br`, the manual score was 1 (active). Compound `COC(=O)c1ccc(C)c(NC(=O)CN2C(=O)c3ccccc3S2(=O)=O)c1` has a manual score of 0. Compound `COc1cccc(/C=N/n2c(=S)n(C)c3ccccc32)c1OC` has a manual score of 0. `S=c1[nH]nc(-c2ccccn2)n1/N=C/c1ccc(Br)s1` was tested, and the manual score was 1 (active). With `CCCc1cc(-c2n[nH]c(=S)n2C(C)c2ccccc2)cs1` (centres undefined) the manual score was 0. Compound `Cc1ncoc1C(=O)Nc1ccc(Oc2ccccc2)cc1` has a manual score of 0.5. `Cc1ccc(S(=O)(=O)n2cnc3cc([N+](=O)[O-])ccc32)cc1C` gave a manual score of 0. With `Cc1csc(NC(=O)C(Cc2ccccc2)n2cccc2)n1` (centres undefined) the manual score was 0. In the case of `O=C(O)c1cnc(-c2ccccc2)nc1Sc1ccccc1Cl`, the manual score was 0. In the case of `CC(C)OCCCn1c(=S)[nH]c2cc3c(cc2c1=O)OCO3`, the manual score was 1 (active). `CCOC(=O)c1nn(-c2ccc(F)cc2)c(C)c1C(C)=O` showed a manual score of 0. With `O=C(CSc1nnnn1-c1ccc(O)cc1)Nc1cccc(S(=O)(=O)N2CCCC2)c1` the manual score was -1 (active). For `O=C(c1ccco1)N1CCN(C(=O)c2cnn3c2NC(c2cccs2)CC3C(F)(F)F)CC1` (centres undefined), the manual score was 0. `CS(=O)(=O)c1ccc2nc(NC(=O)Nc3ccc(Cl)c(Cl)c3)sc2c1` gave a manual score of 0. In the case of `COc1ccc(NC2=NC(=S)N(c3ccccc3C)C23CCCCC3)cc1`, the manual score was 1 (active). `O=C(Nc1nnc(-c2ccc(Cl)cc2)o1)c1ccc(N2C(=O)CCC2=O)cc1` showed a manual score of 0. `CCN(CC)c1ccc2cc(C=O)c(=O)oc2c1` showed a manual score of 3. For `Cc1ccccc1C(=O)NC(=S)Nc1ccc(Oc2ccc(Cl)cc2)cc1`, the manual score was 0. In the case of `COc1ccc(/C=C2\SC(=O)NC2=S)cc1OC`, the manual score was 1 (active). For `CN1C=CC2=C(C#N)C(N)C(C#N)(C#N)C(c3ccccc3)C2C1` (centres undefined), the manual score was 3. With `S=C(Nc1ccccc1Cl)Nc1ccc(Cl)cc1Cl` the manual score was 1 (active). `COC(=O)C1CCCN1C(=O)c1cccs1` (centres undefined) was tested, and the manual score was 0. For `Cc1sc2nc(CN3CCCC3)nc(N3CCN(S(=O)(=O)c4cccs4)CC3)c2c1C`, the manual score was -1 (active). `Cc1nc2c(-c3ccccc3)c(C)[nH]n2c(=O)c1Cl` was tested, and the manual score was 0. Work on `O=C(NC(=S)NCCC1=CCCCC1)c1cncc(Br)c1` yielded a manual score of 0. For `N#CC1=C(N)Oc2n[nH]c(-c3cccs3)c2C1c1ccco1` (centres undefined), the manual score was 3. `CCOc1cc2[nH]c(=S)n(C(C)C)c(=O)c2cc1OCC` was tested, and the manual score was 1 (active). For `COc1ccc(C(=O)NC(=S)NNC(=O)CCc2ccccc2)cc1`, the manual score was 1 (active). Work on `CC(=O)CN1Cc2ccccc2/C1=N\C(=O)Nc1ccccc1` yielded a manual score of 0. With `CCCCn1c(SC(C)C(N)=O)nc2cc(C(=O)OC)ccc2c1=O` (centres undefined) the manual score was 0. In the case of `CCN(CC)CC(O)COc1ccccc1C(=O)CCc1ccccc1` (centres undefined), the manual score was -1 (active). `O=C(CC(O)(C(F)(F)F)C(F)(F)F)Nc1ccc(Cl)c(Cl)c1` was tested, and the manual score was 0. For `Cc1ccccc1-c1nc(CN2CCC(C(=O)NCCCN3CC(C)CC(C)C3)CC2)c(C)o1` (centres undefined), the manual score was -1 (active). With `NS(=O)(=O)c1ccc(CCNC2CC(=O)N(Cc3ccccc3)C2=O)cc1` (centres undefined) the manual score was 0. `S=c1[nH]nc(COc2ccccc2)n1C1CCCCC1` gave a manual score of 0. `COCCNCCOc1ccccc1-c1ccccc1` was tested, and the manual score was -1 (active). `CCC(C)NC(=O)CN1C(=O)CC(C)(C)S(=O)(=O)c2ccccc21` (centres undefined) showed a manual score of 0. In the case of `CCCCN(C)C1=CC2=CC(=C(C#N)C#N)CCC2CC1` (centres undefined), the manual score was 3. For `c1csc(CCNc2ncnc3sc4c(c23)CCC4)c1`, the manual score was -1 (active). In the case of `S=C1CCSc2ccc(Cl)cc2N1`, the manual score was 1 (active). In the case of `O=C(c1csc2c1CCCC2)N1CCN(c2ccc(F)cc2)CC1`, the manual score was -1 (active). Work on `CCOc1ccccc1NC(=O)CSc1nnc(-c2ccco2)n1Cc1ccco1` yielded a manual score of 0. In the case of `Cc1ccccc1OCC(=O)Nc1ccccc1N1CCOCC1`, the manual score was -1 (active). `Fc1ccc(NC(=S)Nc2ccccc2OC(F)F)cc1Cl` was tested, and the manual score was 1 (active). With `O=c1c2cccnc2[nH]c(=S)n1Cc1ccccc1` the manual score was 0. `Fc1ccc(NC(=S)NN=C2CCCCCC2)cc1` was tested, and the manual score was 0. `CNC(=S)N/N=C(\C)c1ccc(Cl)s1` was tested, and the manual score was 1 (active). `O=C(NC(=S)Nc1ccccc1)c1csnn1` was tested, and the manual score was 1 (active). In the case of `O=C(NC(NC(=S)Nc1ccc(Cl)cc1Cl)C(Cl)(Cl)Cl)c1cccc([N+](=O)[O-])c1` (centres undefined), the manual score was 1 (active). In the case of `O=C(COc1c(Br)cc(Br)c2cccnc12)N1CCc2ccccc2C1`, the manual score was 0. Compound `CC1=NN(c2ccccc2)C(=O)C1C(=O)c1ccc(Cl)cc1` (centres undefined) has a manual score of 0.5. With `C=CCN1CCN(C(c2ccc(Cl)cc2)c2nnnn2CCc2ccc(OC)c(OC)c2)CC1` (centres undefined) the manual score was -1 (active). For `CCOC(=O)c1c(C)[nH]c(C(=O)COC(=O)CNC(=O)c2ccc(Cl)cc2)c1C`, the manual score was 0. `COc1ccc(CN(CCC#N)C(=S)NC(=O)c2ccccc2)cc1` was tested, and the manual score was 1 (active).
